Assay outcomes deposited in PubChem by National Center for Advancing Translational Sciences (NCATS).
HepG2 viability: kills HepG2 cells in TGF-b inhibitor counter-screen; HepG2 CAGA-GFP viability, ATP luminescence, 18 h; Potency, µM (doses to about 46.1 µM), actives largely listed as cytotoxic; hit rate 0.76% among 410,000
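CellTiter-Glo luminescence gave cytotoxicity after 18 hours at 37 degrees C. The cells were HepG2 CAGA-GFP in 1% FBS DMEM, stimulated with 500 pg/mL TGF-beta after compound addition. %Activity was normalised to no-cell wells (complete cell-killing) and DMSO (no toxicity), and curves were fitted and classified.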
TDP1 cell CPT: DT40-hTDP1 cell growth loss with CPT; chicken DT40 Tdp1-/-;hTDP1 cells + 20 nM CPT, ATP luminescence, 48 h; Potency, µM (top dose mostly 46.2 µM), usual class: inhibitors; hit rate 12% among 420,000; further: nearly all actives have a fitted effect of over 55% in size
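Chicken DT40 Tdp1-/- cells complemented with human TDP1, 400 cells/well, exposed to compounds plus 20 nM camptothecin for at least 48 h at 37 C; viability read as ATP content by CellTiter-Glo luminescence.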
HT1080 IDH1KD tx: toxicity to HT-1080 IDH1 knockdown cells (counter line) | HT-1080 IDH1 knockdown viability, ATP luminescence, 48 h | Potency, µM (top dose mostly 46.1 µM), actives largely listed as cytotoxic | hit rate 2% among 360,000
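HT-1080-IDH1KD cells (IDH1 knocked down), 750/well in RPMI with 5% FBS, treated with compound 48 h at 37 degrees C. Viability by CellTiter-Glo luminescence, normalised to DMSO and no-cell wells; concentration-response curves classed.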
TGFb inhibitor: TGF-b pathway inhibition; hit rate 1.2% among 410,000; HepG2 CAGA-GFP TGF-b/SMAD3 reporter, GFP fluorescence, 18 h; TGF-beta stimulated, 500 pg/mL final; Potency, µM (top dose mostly 46.1 µM), usual class: inhibitors; further: nearly all actives have a fitted effect of over 65% in size
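TGF-beta reporter screen: HEPG2 CAGA-GFP, 1% FBS, 500 pg/mL TGF-beta final, 18 h; per-cell GFP summed per well; curves fitted and categorized by class.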
HT1080-NT tox: kills 2HG-producing HT-1080-NT fibrosarcoma cells; HT-1080-NT fibrosarcoma viability, CellTiter-Glo ATP luminescence, 48 h; Potency, µM (top dose mostly 46.1 µM), actives largely listed as cytotoxic; hit rate 1.6% among 360,000; AID 686970;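 further: NT is the 2HG producing partner of a matched IDH1 knockdown line; nearly all actives have a fitted effect of over 55% in size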
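HT-1080-NT fibrosarcoma cells (2HG-overproducing), 750 cells/well in RPMI with 5% FBS, dosed after 2 h and incubated 48 h at 37C. CellTiter-Glo luminescence normalized to DMSO and no-cell wells; concentration-response curves fitted and classed.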
TDP1 cell noCPT: qHTS for Inhibitors of human tyrosyl-DNA phosphodiesterase 1 (TDP1): qHTS in cells in absence of CPT | Potency, µM (highest dose often 46.2 µM), usual class: inhibitors | DT40 Tdp1-/- hTDP1 cells, no CPT, ATP luminescence, 48 h | hit rate 15% among 420,000; further: nearly all actives have a fitted effect of over 55% in size
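A cellular qHTS used chicken DT40 cells lacking endogenous Tdp1 but carrying stably transfected human TDP1. Compounds were applied without camptothecin, and cell growth kinetics were judged by ATP-dependent luminescence after ≥48 hr.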
A number is an active result. This is a sample that favours compounds with a hit; in the whole collection about 17% have one here. The call rests on the fitted dose curve; in most records, active means well fitted curve in the direction sought with a large enough effect; inconclusive means small, poorly fitted or top-dose-only effect, or another doubt; inactive means no such curve, though single readings can be large; an effect the other way counts as inactive or inconclusive.

CC(C)Oc1ccc(/C=N/NC(N)=S)cc1 was read as HepG2 viability inactive, TDP1 cell CPT inactive, HT1080 IDH1KD tx 15µM, TGFb inhibitor inactive, HT1080-NT tox inconclusive and TDP1 cell noCPT inconclusive.
For CC(=O)O[C@]1(C(C)=O)CCC2C3C=C(C)C4=CC(=O)CC[C@]4(C)C3CC[C@@]21C (stereo partly drawn) the results were HepG2 viability inactive, TDP1 cell CPT 23.1µM, HT1080 IDH1KD tx inactive, TGFb inhibitor inactive, HT1080-NT tox inactive and TDP1 cell noCPT 16.4µM.
Cc1cccc(NC(=O)c2sc3nc(N4CCOCC4)c4c(c3c2N)CC(C)(C)OC4)c1 was read as HepG2 viability inactive, TDP1 cell CPT inconclusive, TGFb inhibitor inactive and TDP1 cell noCPT 7.3µM.
CC(=O)c1ccc(NC(=O)CNc2cc(S(=O)(=O)N3CCOCC3)ccc2N2CCCC2)cc1 was read as HepG2 viability inactive, TDP1 cell CPT 16µM, HT1080 IDH1KD tx inactive, TGFb inhibitor inactive, HT1080-NT tox inactive and TDP1 cell noCPT 26µM.
`CCN(CC)S(=O)(=O)c1ccc2[nH]cc(C(=O)NCCN3CCCCCC3)c(=O)c2c1` gave HepG2 viability inactive, TDP1 cell CPT inactive, HT1080 IDH1KD tx inactive, TGFb inhibitor inactive, HT1080-NT tox inactive and TDP1 cell noCPT inactive.
For Cc1ccc2cc(C(c3nnnn3C3CCCC3)N(Cc3ccccc3)Cc3ccco3)c(=O)[nH]c2c1 (stereo not drawn) the results were HepG2 viability inactive, TDP1 cell CPT 21µM, HT1080 IDH1KD tx inactive, TGFb inhibitor inconclusive, HT1080-NT tox inactive and TDP1 cell noCPT inconclusive.
Screening CCc1ccccc1NC(=O)Cn1nc(CC)n2c(cc3sccc32)c1=O returned HepG2 viability inactive, TDP1 cell CPT inactive, TGFb inhibitor inconclusive and TDP1 cell noCPT inconclusive.
Screening COc1ccc(/C=C/C(=O)N(Cc2ccccc2)c2ccccn2)cc1OC returned HepG2 viability inactive, TDP1 cell CPT inactive, HT1080 IDH1KD tx inactive, TGFb inhibitor inactive, HT1080-NT tox inactive and TDP1 cell noCPT inactive.
`O=C1C2C3CC(C(Br)C3Br)C2C(=O)N1c1nccs1` (stereo not drawn) gave HepG2 viability inactive, TDP1 cell CPT inactive, HT1080 IDH1KD tx inactive, TGFb inhibitor inactive, HT1080-NT tox inactive and TDP1 cell noCPT inactive.
Screening CCCC(C)c1oc(=O)cc(O)c1C (stereo not drawn) returned HepG2 viability inactive, TDP1 cell CPT inactive, HT1080 IDH1KD tx inactive, TGFb inhibitor inactive, HT1080-NT tox inactive and TDP1 cell noCPT inactive.
Screening Cn1c(C=O)c(-c2ccc3cc[nH]c3c2)c2ccccc21 returned HepG2 viability inactive, TDP1 cell CPT inactive, HT1080 IDH1KD tx inactive, TGFb inhibitor inactive, HT1080-NT tox inactive and TDP1 cell noCPT inactive.
CN1CCN(c2ncc3nc(-c4ccc(Cl)cc4)c(=O)n(CCC#N)c3n2)CC1 was read as TDP1 cell CPT inconclusive and TDP1 cell noCPT 16.4µM.
Cc1ccc(C)c(NC(=O)/C(C#N)=C/c2ccc(C(C)C)cc2)c1 was read as HepG2 viability inactive, TDP1 cell CPT inconclusive, TGFb inhibitor inconclusive and TDP1 cell noCPT inconclusive.
Screening Oc1ccc(Oc2ccc(Oc3ccc(O)cc3)cc2)cc1 returned HepG2 viability inactive, TDP1 cell CPT 5.8µM, HT1080 IDH1KD tx inactive, TGFb inhibitor inconclusive, HT1080-NT tox inactive and TDP1 cell noCPT 4.11µM.
`Cn1nc(C(=O)OCC(=O)Nc2cc(Cl)ccc2C#N)c2ccccc2c1=O` gave HepG2 viability inactive, TDP1 cell CPT inactive, HT1080 IDH1KD tx inactive, TGFb inhibitor inactive, HT1080-NT tox inactive and TDP1 cell noCPT inactive.
Screening Cc1ccc(C)c(Nc2nc(-c3ccncc3)nc3ccccc23)c1 returned HepG2 viability inactive, TDP1 cell CPT inactive, HT1080 IDH1KD tx inactive, TGFb inhibitor inactive, HT1080-NT tox inactive and TDP1 cell noCPT inconclusive.
